An excerpt weighted towards active compounds, which were near 2.4% of everything screened.
PfG6PD inh: PfG6PD (Plasmodium falciparum) enzyme inhibition; actives 0.78% (n = 350,000); inhibition, % at 20 µM; PfGluPho enzyme, NADPH resazurin-diaphorase fluorescence;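 active = inhibition reaching at least a set limit at 20 µM in the primary screen, cut at about 59% in these data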;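 also: 0% = DMSO wells with substrate and 100% = DMSO wells lacking glucose-6-phosphate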
APOBEC3A inh: blocks human APOBEC3A ssDNA deamination. P31941. recombinant A3A, FAM/TAMRA ssDNA deamination fluorescence. inhibition, % at 20 µM. actives 0.41% (n = 330,000). AID 493011;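 active = at least 40% inhibition at 20 µM here, with at most 30% in a related deaminase screen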;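 also: plate controls were A3A with DMSO for no effect and wells lacking A3A enzyme for full effect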
Target sequence (P31941 whole entry, looked up): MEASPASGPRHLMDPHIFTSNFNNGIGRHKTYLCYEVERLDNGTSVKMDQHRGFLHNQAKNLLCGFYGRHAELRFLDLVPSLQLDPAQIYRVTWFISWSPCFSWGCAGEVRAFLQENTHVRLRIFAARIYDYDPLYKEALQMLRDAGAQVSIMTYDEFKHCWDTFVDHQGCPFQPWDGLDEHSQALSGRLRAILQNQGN
CR mimetic SO: caloric restriction mimetics inhibiting age-related superoxide in yeast; S. cerevisiae aged cells, superoxide DHE fluorescence; stronger effect = lower value; AID 2690; actives 0.18% (n = 330,000); superoxide response (% of plate mean), % at 10 µM;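 active = superoxide response under a set limit, about three screen SD below normal, cut at about 65% in these data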;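 also: yeast aged for seven days with compound at 30 °C before DHE staining; 100% = average MFI of all compound-treated wells on the plate with controls excluded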
A3G deaminase: inhibitors of human APOBEC3G DNA deaminase | recombinant A3G, ssDNA deamination FAM/TAMRA fluorescence | inhibition, % at 20 µM | actives 0.28% (n = 330,000) | Q9HC16;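 active = inhibition of at least 40% at 20 µM, with no more than 30% in the related APOBEC3A deaminase screen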;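 also: plate controls were DMSO wells with A3G for no effect and wells lacking A3G enzyme for full effect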
Target sequence (Q9HC16 whole entry, looked up): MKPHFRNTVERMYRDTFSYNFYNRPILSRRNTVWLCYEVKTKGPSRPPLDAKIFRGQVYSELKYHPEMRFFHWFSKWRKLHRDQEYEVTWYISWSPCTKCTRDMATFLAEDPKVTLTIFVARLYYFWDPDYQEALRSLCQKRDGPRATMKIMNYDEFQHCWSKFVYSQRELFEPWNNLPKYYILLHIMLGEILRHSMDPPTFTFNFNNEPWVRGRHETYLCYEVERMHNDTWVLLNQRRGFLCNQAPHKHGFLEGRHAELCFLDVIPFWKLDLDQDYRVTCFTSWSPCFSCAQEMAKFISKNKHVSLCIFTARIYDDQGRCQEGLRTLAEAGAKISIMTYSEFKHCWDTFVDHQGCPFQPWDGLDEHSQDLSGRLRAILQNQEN
PfM18AAP inh: blocks P. falciparum M18 aspartyl aminopeptidase | actives 1.2% (n = 290,000) | inhibition, % at 7.35 µM | recombinant PfM18AAP, H-Glu-NHMec fluorogenic cleavage;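 active = inhibition above the campaign mean inhibition over all tested compounds plus 3 SD, cut at about 28% in these data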;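 also: 0% = plate median of test compound wells and 100% = 2 mM ZnCl2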
PfG6PD confirm: confirmation of Plasmodium falciparum G6PD inhibitors; AID 504753; recombinant PfGluPho, NADPH-diaphorase-resazurin fluorescence; shares compounds with PfG6PD inh; inhibition, % at 20 µM; actives 34% (n = 2,400);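 active = inhibition of at least 50% at 20 µM in any single replicate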;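 also: 0% = DMSO with substrate and 100% = DMSO lacking glucose-6-phosphate substrate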
Diaph ctr 10uM: diaphorase inhibition or oxidation at 10 uM NADPH | shares compounds with PfG6PD inh | diaphorase-coupled resazurin reduction, fluorescence, NADPH 10 uM | inhibition, % at 20 µM | actives 39% (n = 820);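 active = average inhibition reaching 50% or more with the compound at 20 µM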;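 also: resorufin red fluorescence formed as diaphorase reduces resazurin using NADPH; 0% = DMSO with enzyme and 100% = DMSO without enzyme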
Diaphorase 30uM: counter-screen for P. falciparum G6PD inhibitors: diaphorase inhibitors, oxidizers | Diaphorase/resazurin coupled assay, resorufin fluorescence, 30 uM NADPH | actives 29% (n = 820) | inhibition, % at 20 µM | shares compounds with PfG6PD inh;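 active = inhibition averaging 50% or more, tested at 20 µM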;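 also: 0% = DMSO with enzyme and 100% = DMSO wells lacking diaphorase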
* = called active by the depositor; nt = not tested or not shown.

SMILES	PfG6PD inh	APOBEC3A inh	CR mimetic SO	A3G deaminase	PfM18AAP inh	PfG6PD confirm	others
O=C(CNS(=O)(=O)c1ccccc1)Nc1ccc(F)cc1F	-4	-3	99	-7	-1	nt
CS(=O)(=O)N(CC(=O)N/N=C/c1cccs1)c1cccc(Cl)c1Cl	65*	-2	102	-5	-12	43
O=C(Nc1ccccc1)c1ccc2nc(-c3ccco3)c(-c3ccco3)nc2c1	61*	77	111	76	16	-9
O=S(=O)(c1ccccc1)N1CCN=C1SCc1c(F)cccc1Cl	106*	4	89	2	2	32
COc1ccc2c(c1)c(C(=O)N/N=C/c1ccc(Br)cc1)c(C)n2C	36	-1	102	-8	-16	nt
Cc1ccc(C(=O)Nc2nnc(S(=O)(=O)N3CCOCC3)s2)cc1	101*	-2	135	-6	4	62*	Diaph ctr 10uM=52*;Diaphorase 30uM=51*
O=C(Nc1ccccc1C(=O)N/N=C/c1ccc(F)cc1)c1ccccc1Br	104*	-1	103	-3	-3	84*	Diaph ctr 10uM=69*;Diaphorase 30uM=59*
CC1=CC(=O)C(Sc2ccc(C)cc2)=CC1=O	124*	nt	nt	nt	nt	109*	Diaph ctr 10uM=90*;Diaphorase 30uM=64*
COc1ccccc1C(CC(=O)Nc1nccs1)c1ccco1 (stereo unspecified)	7	-2	92	-1	0	nt
Cc1cc(OCc2nc(N)nc(N)c2-c2ccc(Cl)c(Cl)c2)ccc1[N+](=O)[O-]	13	nt	nt	nt	nt	nt
O=C(N=Nc1c(O)[nH]c2ccccc12)c1ccccc1NS(=O)(=O)c1cccs1	62*	0	100	-1	0	12
CCN(CC)CC(C)(C)C(=O)/C=C/c1ccc(/C=C/C(=O)C(C)(C)CN(CC)CC)cc1	64*	nt	nt	nt	nt	45
O=C1C2CCCCN2C(=O)N1CCCCN1CCN(c2cccc(Br)c2)CC1 (stereo unspecified)	4	-2	103	-7	2	nt
C/C=C/C(=O)N1CC2(CC(c3cccc(NC(=O)CC)c3)=NO2)C[C@H]1C(N)=O (stereo partly specified)	-5	-1	99	0	nt	nt
COc1cc(CNc2ccc(N3CCCC3)cc2)ccc1OCc1ccccc1F	97*	nt	118	nt	6	59*	Diaph ctr 10uM=10;Diaphorase 30uM=6
O=C1c2c(O)cc(O)cc2O[C@H](c2ccc(O)cc2)[C@H]1O	-3	-3	91	17	nt	nt
O=[N+]([O-])c1cccc(-c2ccc3nnc(SCc4cccnc4)n3n2)c1	11	nt	nt	nt	nt	nt
CCN(CC)Cc1cc(Nc2c3ccccc3nc3c4ccccc4n(C)c23)cc(CN(CC)CC)c1O	80*	nt	nt	nt	nt	28
COCCNC(=S)Nc1ccc(N2CCCCC2)cc1	64*	0	73	40	-6	14
CN(C)c1ccc(/C=C/c2ccc3c4ccccc4ccc3[n+]2-c2ccccc2)cc1	66*	nt	nt	nt	3	68*	Diaph ctr 10uM=-16;Diaphorase 30uM=-4
CCOC(=O)[C@H]1[C@H]2COc3ccc(C)cc3[C@@H]2N2C(=O)c3ccccc3NC(=O)[C@@]12C	6	3	105	1	nt	nt
CC(=O)Nc1ccc(S(=O)(=O)Nc2cccc(-n3cnnn3)c2)cc1	-13	-6	80	-8	-7	nt
CCCC(=O)Nc1ccc(S(=O)(=O)N2CCCC2)cc1	-8	-6	106	-9	3	nt
Cc1ccc(-n2c(N)c(C(=O)Nc3ccccc3F)sc2=S)cc1C	70*	4	98	-2	2	-3
N#Cc1cn(CCOc2ccc(F)cc2)c2ccccc12	84*	-3	97	-2	0	34
SMILES	PfG6PD inh	APOBEC3A inh	CR mimetic SO	A3G deaminase	PfM18AAP inh	PfG6PD confirm	others
CC(C)(C)C(=O)Nc1ccc(/C=C/C(=O)c2ccco2)cc1	10	-6	74	-7	-5	nt
Cc1ncc(CO)c(/C=N/NC(=O)c2ccoc2C)c1O	-15	-3	nt	-5	nt	nt
COc1cccc(C2=Nc3cccc4cccc(c34)N2)c1	73*	1	84	7	5	38
CCN(CC)Cc1cc(C(=O)O)c(C)o1	-15	-2	88	-9	-2	nt
COc1cc(/C=N/N2CCN(C3c4ccccc4-c4ccccc43)CC2)cc(OC)c1O	76*	1	109	5	19	17
CCCCCCCCCCCCCC(=O)NO	-38	nt	nt	nt	nt	nt
O=C(N=Nc1c(O)[nH]c2ccc(F)cc12)c1ccc(NS(=O)(=O)c2cccs2)cc1	1	3	89	-2	nt	nt
Nc1nc2c(ncn2C2CCCC2)c(=O)[nH]1	2	nt	nt	nt	nt	nt
NS(=O)(=O)c1ccc(Nc2nc(-c3ccc(F)cc3)cs2)cc1	16	4	105	0	6	nt
O=C(CNc1ccc2c(c1)OCO2)N/N=C\c1cn(Cc2ccccc2)c2ccccc12	67*	-2	107	-1	23	51*	Diaph ctr 10uM=-10;Diaphorase 30uM=16
C=CCn1c(C)cc(C(=O)COC(=O)CCc2cc(OC)c(OC)c(OC)c2)c1C	80*	-4	94	-6	nt	24
COc1cc(-c2c(-c3cc(OC)c(OC)c(OC)c3)noc2C)ccc1F	63*	-2	93	-8	-7	14
NC(=O)C1CCN(CC(=O)Nc2ccccc2Sc2ccc(Cl)cc2)CC1	65*	2	101	-3	6	40
Cc1ccc(SCCC(=O)N/N=C/c2cccnc2)cc1	74*	-4	88	-9	5	67*	Diaph ctr 10uM=80*;Diaphorase 30uM=66*
O=C(NCCn1cc(SCc2ccc(F)cc2)c2ccccc21)c1c(F)cccc1F	86*	-5	120	-7	5	-11
Nn1c(SCC(=O)Nc2ccccc2F)nnc1C1CCCCC1	-9	-2	111	1	-7	nt
CCOc1ccc(NC2OC(CO)C(O)C(O)C2O)c([N+](=O)[O-])c1 (stereo unspecified)	-18	0	92	-5	1	nt
CC(Sc1nc(N2CCOCC2)c2c(c1C#N)CC(C)(C)OC2)C(=O)Nc1ccccc1 (stereo unspecified)	60*	0	nt	-7	-8	-10
c1cncc(Nc2nc(-c3ccncc3)cs2)c1	9	0	79	-1	-9	nt
O=C(CSc1nnc(-c2ccc(F)cc2)o1)NC1CCCCC1	10	-3	93	0	6	nt
Oc1ccccc1C=NN=C1c2ccccc2-c2ccccc21	13	nt	nt	nt	nt	nt
S=c1[nH]nc(-c2ccc3ccccc3n2)n1-c1cc(Cl)cc(Cl)c1	57	-2	101	-10	-12	nt

Source: PubChem
